Source: PubChem BioAssay (NCATS)
Values joined by “and” are separate entries in the source; they are usually repeats but may differ in a detail not shown here. Equal values may be shown once. Records with an inconclusive call do not appear. Active and inactive are the calls of the source. Calls follow the shape of the dose curve; as a rule, active = well fitted curve in the direction sought with a large enough effect; inconclusive = small, poorly fitted or top-dose-only effect, or another doubt; inactive = no such curve, though single readings can be large; an effect the other way counts as inactive or inconclusive.

Legend:
[1] = Viability qHTS for spleen associated tyrosine kinase inhibitor (SYKi) naive MV4-11 cells (AID 1963823); also: nearly all actives have a fitted effect of over 40% in size
Outline: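 CellTiter-Glo luminescence, 10 min room-temperature incubation, gave viability. Cells: naive MV4-11 (500/well), treated 72 hr at 37 C, 5% CO2.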

[2] = Viability qHTS for spleen associated tyrosine kinase inhibitor (SYKi) drug resistant MV4-11 cells (AID 1963824); also: nearly all actives have a fitted effect of over 35% in size
Outline: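 SYK inhibitor-resistant MV4-11 AML cells, 500 per well, added to predispensed compounds and incubated 72 hr at 37 C, 5% CO2. Viability measured by CellTiter-Glo luminescence after 10 min at room temperature.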

[3] = Cellular viability qHTS for adrenocortical cancer (ACC) cell line NCI-H295R (AID 1963990); also: nearly all actives have a fitted effect of over 60% in size
Outline: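 CellTiter-Glo ATP luminescence, read 48 h after compound addition, measured viability of NCI-H295R adrenocortical cells grown serum-free with ITS. Final concentrations spanned up to 46 uM. Data normalized to DMSO and doxorubicin, fitted for IC50 and maximal response.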
Potency is read from the fitted curve at half-maximal effect.

SMILES	Potency [1]	Potency [2]	Potency [3]
Cc1cc(=O)[nH]c(=S)[nH]1	inactive	inactive	inactive
OC(c1ccc(-c2ccc(CN3CCN(Cc4ccncc4)CC3)cc2)c(F)c1)(C(F)(F)F)C(F)(F)F	4.17 µM (active)	5.9 µM (active)	inactive
Cc1nc(NC(=O)N2CCCC2C(N)=O)sc1-c1ccnc(C(C)(C)C(F)(F)F)c1 (stereo not drawn)	18.6 µM (active)	9.2 µM (active)	12.6 µM (active)
COc1ccc2cc1Oc1ccc(cc1)C[C@H]1c3c(cc4c(c3Oc3cc5c(cc3OC)CCN(C)[C@@H]5C2)OCO4)CCN1C	11.9 µM (active)	9.44 µM (active)	18.4 µM (active)
Cc1c(C)n(Cc2ccccc2)c2ccc(C(=O)OCCN(C)C)cc12	11.9 µM (active)	11.9 µM (active)	23.1 µM (active)
CC[N+](CC)(CC)CCOC(=O)C(C1CCCC1)C1CCCC1	18.8 µM (active)	11.9 µM (active)	inactive
COC(=O)Nc1ccc(-c2nc(N3CCOCC3)c3cnn(C4CCN(C(=O)OC)CC4)c3n2)cc1	0.662 µM (active)	1.05 µM (active)	2.51 µM (active)
CN[C@H](CC(C)C)C(=O)N[C@H]1C(=O)N[C@@H](CC(N)=O)C(=O)N[C@H]2C(=O)N[C@H]3C(=O)N[C@H](C(=O)N[C@H](C(=O)O)c4cc(O)cc(O)c4-c4cc3ccc4O)[C@H](O)c3ccc(c(Cl)c3)Oc3cc2cc(c3O[C@@H]2O[C@H](CO)[C@@H](O)[C@H](O)[C@H]2O[C@H]2C[C@](C)(N)[C@H](O)[C@H](C)O2)Oc2ccc(cc2Cl)[C@H]1O	inactive	inactive	inactive
Cc1ccccc1C(=O)Nc1ccc(C(=O)N2CCCC(N(C)C)c3ccccc32)cc1 (stereo not drawn)	5.96 µM (active) and 2.91 µM (active)	4.73 µM (active) and 4.61 µM (active)	1.64 µM (active)
CSc1ccc2c(c1)N(CCC1CCCCN1C)c1ccccc1S2 (stereo not drawn)	15 µM (active)	13.3 µM (active)	4.61 µM (active)
COC(=O)[C@@H](N)Cc1ccc(O)c(O)c1	inactive	inactive	inactive
COc1c(C)c2c(c(O)c1C/C=C(\C)CCC(=O)OCCN1CCOCC1)C(=O)OC2	1.5 µM (active) and 332 nM (active)	1.19 µM (active) and 833 nM (active)	1.26 µM (active)
Cn1nccc1Nc1nccc(-c2cc3c(s2)C(C)(C)N(CCN2CCOCC2)C3=O)n1	3.72 µM (active)	3.72 µM (active)	inactive
CC(C)[N+](C)(C)CC(O)COc1cccc2ccccc12 (stereo not drawn)	inactive	inactive	inactive
Cc1ccc(-c2ccc3c(ccc4sc5c(c43)NC[C@@H](C)NC5=O)n2)cn1	2.59 µM (active)	2.91 µM (active)	28.2 µM (active)
Cc1ccc(-n2c(C)cc(-c3nnc4n3CCCCC4)c2C)cc1	8.33 µM (active)	8.33 µM (active)	inactive
COc1cc2c(cc1OC)-c1cc(=Nc3c(C)cc(C)cc3C)n(C)c(=O)n1CC2	9.44 µM (active)	10.6 µM (active)	20.6 µM (active)
C=C1C(=O)O[C@@H]2[C@H]3C(C)=CC[C@@]34O[C@@]4(C)CC[C@@H]12	3.32 µM (active)	1.48 µM (active)	17.8 µM (active)
CC(=O)O[C@@]12CO[C@@H]1C[C@H](O)[C@@]1(C)C(=O)[C@H](O)C3=C(C)[C@@H](OC(=O)[C@H](O)[C@@H](NC(=O)OC(C)(C)C)c4ccccc4)C[C@@](O)([C@@H](OC(=O)c4ccccc4)[C@H]21)C3(C)C	0.0027 µM (active)	0.0024 µM (active)	0.0411 µM (active)

SMILES	Potency [1]	Potency [2]	Potency [3]
Nc1nccn2c(C3CCC(C(=O)O)CC3)nc(-c3cc4cccc(Cl)c4[nH]3)c12 (stereo not drawn)	0.934 µM (active)	580 nM (active) and 1.48 µM (active)	12.6 µM (active)
Cn1cc(-c2ccc(-c3cncc(Cl)c3N3CCC4(CCNC4=O)CC3)cc2)cn1	5.25 µM (active)	1.48 µM (active)	inactive
CCNC(=O)C#Cc1ccc2c(C(=Nc3ccc(CN(C)C)cc3)c3ccccc3)c(O)[nH]c2c1	0.0126 µM (active)	0.0317 µM (active)	2.85 µM (active)
Oc1ccc(/C=C/c2cc(O)cc(O)c2)cc1	16.6 µM (active)	18.6 µM (active)	inactive
C=CC(=O)N1CCC(Oc2cc3c(Nc4ccc(Cl)c(Cl)c4F)ncnc3cc2OC)CC1	1.03 µM (active)	4.68 µM (active)	25.1 µM (active)
CNCC[C@H](Oc1cccc2ccccc12)c1cccs1	18.8 µM (active)	26.6 µM (active)	18.4 µM (active)
COC(=O)C1=C(C)NC(C)=C(C(=O)OCC(C)C)C1c1ccccc1[N+](=O)[O-] (stereo not drawn)	10.6 µM (active)	10.6 µM (active)	16.4 µM (active)
O=C(c1ccc(Nc2nc(C3CC3)cn3c(-c4cn[nH]c4)cnc23)c(F)c1)N1CCOCC1	1.05 µM (active)	1.66 µM (active)	7.94 µM (active)
Cc1ccc(Nc2ncc3c(n2)N(C)C(=O)N(c2cc(NC(=O)c4cccc(C(F)(F)F)c4)ccc2C)C3)cn1	0.0148 µM (active)	0.013 µM (active)	inactive
COc1ccc(NS(=O)(=O)c2ccc(N)cc2)nn1	inactive	inactive	inactive
Cn1cc(C2=C(c3cn(C)c4cc([N+](=O)[O-])ccc34)C(=O)NC2=O)c2ccccc21	0.296 µM (active)	0.372 µM (active)	0.178 µM (active)
Cn1cc(-c2cnn3c(N)c(Br)c(C4CCCNC4)nc23)cn1 (stereo not drawn)	0.291 µM (active)	0.461 µM (active)	inactive
O=C(Nc1ccnc(NC(=O)C2CC2)c1)c1c(Cl)cccc1Cl	5.17 µM (active)	4.68 µM (active)	11.2 µM (active)
CCOC(=O)N1CCN(/[N+]([O-])=N/Oc2ccc([N+](=O)[O-])cc2[N+](=O)[O-])CC1	2.95 µM (active)	2.63 µM (active)	22.4 µM (active)
CC(=O)OCC(=O)[C@@]1(O)[C@H](OC(C)=O)C[C@H]2[C@@H]3CCC4=CC(=O)C=C[C@]4(C)[C@@]3(F)[C@@H](O)C[C@@]21C	inactive	inactive	inactive
COc1ccc(Cl)cc1C(=O)NCCc1ccc(S(=O)(=O)NC(=O)NC2CCCCC2)cc1	inactive	inactive	inactive
Cc1ccc(C(=O)OCc2ccc([C@@H](CN)C(=O)Nc3ccc4cnccc4c3)cc2)c(C)c1	1.15 µM (active)	2.29 µM (active)	11.3 µM (active)
CCCCCN(CCCOC)C(=O)C(CCC(=O)O)NC(=O)c1ccc(Cl)c(Cl)c1 (stereo not drawn)	inactive	inactive	inactive
C=C1C(=O)O[C@@H]2[C@H]3O[C@]3(C)CC/C=C(\C)CC[C@@H]12	2.35 µM (active)	1.86 µM (active)	10 µM (active)

SMILES	Potency [1]	Potency [2]	Potency [3]
C=CC(=O)N1CC/C(=C\c2ccc(F)c([N+](=O)[O-])c2)C(=O)/C(=C/c2ccc(F)c([N+](=O)[O-])c2)C1	0.0332 µM (active)	0.0332 µM (active)	0.316 µM (active)
CC(COc1ccccc1)NN (stereo not drawn)	inactive	inactive	inactive
COC1=C(OC)C(=O)C(C/C=C(\C)CC/C=C(\C)CC/C=C(\C)CC/C=C(/C)CC/C=C(\C)CC/C=C(\C)CC/C=C(\C)CC/C=C(\C)CC/C=C(\C)CCC=C(C)C)=C(C)C1=O	inactive	inactive	inactive
CC/C(=C(/CC)c1ccc(O)cc1)c1ccc(O)cc1	16.6 µM (active)	18.6 µM (active)	3.66 µM (active) and 8.91 µM (active)
N#C/C(=C(/N)Sc1ccc(N)cc1)c1ccccc1C(F)(F)F	10.5 µM (active)	7.42 µM (active)	inactive
N#C/C(=C1/SC[C@@H](c2ccc(Cl)cc2Cl)S1)n1ccnc1	11.9 µM (active)	13.3 µM (active)	inactive
CCn1c(=O)c(-c2ccc(-c3cncs3)cc2Cl)cc2cnc(Nc3ccc(N4CCN(C)CC4)cc3)nc21	0.291 µM (active)	0.461 µM (active)	inactive
CCN(Cc1ccncc1)C(=O)C(CO)c1ccccc1 (stereo not drawn)	inactive	inactive	inactive
O=C(CCN1CCC(c2ccccc2)C1)c1ccc2c(c1)OCCO2 (stereo not drawn)	7.5 µM (active)	10.6 µM (active)	6.51 µM (active)
O=C(/C=C/c1ccc2ccc(C(F)(F)F)cc2n1)c1ccncc1	0.934 µM (active)	0.934 µM (active)	4.47 µM (active)
CCc1cc(S(=O)(=O)O)c2cc(C(C)C)cccc1-2	inactive	inactive	inactive
C=CC(=O)Nc1cccc(C)c1Nc1ncc2cc(-c3c(Cl)c(OC)cc(OC)c3Cl)ccc2n1	1.03 µM (active)	1.46 µM (active)	3.55 µM (active)
c1ccc(CNCc2ccc(CN3CCCNCCNCCCNCC3)cc2)nc1	inactive	inactive	inactive
COc1ccccc1C(=O)Nc1cc2c(cc1N1CCNC[C@H]1C)n(C)c(=O)n2C	5.9 µM (active)	11.8 µM (active)	inactive
COCC(=O)O[C@]1(CCN(C)CCCc2nc3ccccc3[nH]2)CCc2cc(F)ccc2[C@@H]1C(C)C	21.1 µM (active)	13.3 µM (active)	16.4 µM (active)
COC(=O)c1ccc([C@H]2c3[nH]c4ccccc4c3C[C@H](C(=O)OC)N2C(=O)CCl)cc1	0.235 µM (active)	0.525 µM (active)	0.0891 µM (active)
O=C(O)Cn1c(C(=O)Nc2nc(-c3ccccc3Cl)cs2)cc2ccccc21	inactive	inactive	inactive
NC(=O)c1ncn([C@@H]2O[C@H](CO)[C@@H](O)[C@H]2O)c1O	inactive	inactive	inactive
